# ELG1 genotoxic: inducers of genotoxicity in HEK293T ELG1-luciferase cells. 1.3% of 330,000 active. Potency, µM (highest dose often 46 µM), for the others: at the top dose activity change, positive = activation, most hits filed as activators. HEK293T ELG1-luciferase reporter, luminescence, 16 h; also: % of control where 0% means no effect; nearly all actives have a fitted effect of over 60% in size
#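 Genotoxic stress is detected as increased luminescence from luciferase-tagged ELG1 in HEK293T cells, measured with ONE-Glo after a 16 hr treatment at 37 °C.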
# NPC1 prom act: NPC1 promoter activation; Huh7 NPC1 promoter luciferase reporter, 24 h; 2.4% of 320,000 active; Potency, µM (top dose mostly 9.22 µM), for the others: at the highest dose activation, usual class: activators; also: % of control where 0% means no effect; nearly all actives have a fitted effect of over 60% in size
#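 Luminescence from an NPC1 promoter-driven luciferase reporter in stably transfected Huh7 cells was measured after 24 h compound treatment at 37 °C, followed by 10 min ambient incubation with luciferase detection reagent.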
# Rab9 prom act: activates the Rab9 promoter. Huh7 Rab9 promoter-luciferase reporter, luminescence, 24 h. Potency, µM (series often up to 9.22 µM), inactives show top-dose activation, negative = inhibition, usual class: activators. 2.8% of 320,000 active. AID 485297; also: % of control where 0% means no effect; nearly all actives have a fitted effect of over 60% in size
#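 Luciferase signal after 10 min detection reagent at ambient indicates Rab9 promoter upregulation; stably transfected Huh7 cells were treated 24 h with compound in DMSO at 37 °C, 5% CO2.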
# FLuc counter: firefly luciferase modulation, counter-screen for miR-21 project | P08659 | purified FLuc, Km substrates, luminescence inhibition | Potency, µM (titrated, usually from 57.5 µM), without a hit: top-dose activity change, negative = inhibition, actives largely listed as inhibitors | 6.9% of 360,000 active;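 also: plate controls were vehicle for no effect and reference inhibitor for full effect; nearly all actives have a fitted effect of over 55% in size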
# Target sequence (P08659 whole entry, looked up): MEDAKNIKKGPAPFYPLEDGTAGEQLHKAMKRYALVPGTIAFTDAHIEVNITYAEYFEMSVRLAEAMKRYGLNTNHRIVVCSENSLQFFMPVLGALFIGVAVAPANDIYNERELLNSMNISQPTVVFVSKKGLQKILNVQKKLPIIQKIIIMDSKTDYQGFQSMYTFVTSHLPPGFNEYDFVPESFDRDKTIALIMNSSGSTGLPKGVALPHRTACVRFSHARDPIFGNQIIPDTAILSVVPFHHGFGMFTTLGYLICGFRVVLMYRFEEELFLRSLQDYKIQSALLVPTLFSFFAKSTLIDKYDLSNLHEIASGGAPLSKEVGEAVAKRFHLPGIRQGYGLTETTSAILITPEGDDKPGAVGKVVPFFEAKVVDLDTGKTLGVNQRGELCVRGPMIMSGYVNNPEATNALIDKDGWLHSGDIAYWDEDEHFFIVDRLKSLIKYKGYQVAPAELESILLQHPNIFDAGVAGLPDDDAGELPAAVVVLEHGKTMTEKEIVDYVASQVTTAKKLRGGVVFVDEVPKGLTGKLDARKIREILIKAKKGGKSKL
#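 Purified P. pyralis luciferase, 10 nM final, with Km-level 10 uM D-luciferin and 10 uM ATP in 50 mM Tris acetate pH 7.5, 10 mM Mg acetate, 0.01% Tween-20, 0.05% BSA; 6-point qHTS titration about 60 µM downward; luminescence read.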
# SMN2 splice enh: enhancers of SMN2 splice variant expression; HEK293 SMN2-luciferase splicing reporter, luminescence, 30-36 h; Potency, µM (top dose mostly 46.1 µM), inactives show at the highest dose activity change, positive = activation, actives largely listed as activators; 2.8% of 210,000 active; also: % of control where 0% means no effect; nearly all actives have a fitted effect of over 55% in size
#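 HEK293 cells carry an SMN2 […]–luciferase reporter in which exon 7 inclusion puts luciferase in frame. Cells were plated 10-12 h before compound addition, then incubated 30-36 h at 37C. ONE-Glo luminescence was read; sodium butyrate at 4.5 mM final served as control.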
# KinaseGlo FLuc: blocks Kinase-Glo luciferase, a counter-screen artifact; 0.28% of 200,000 active; Potency, µM (titrated, usually from 38.3 µM), for inactives: top-dose activity change, negative = inhibition, hits mostly inhibitors; AID 1379; Kinase-Glo luciferase, ATP luminescence, 8 min; also: % is scaled to controls: 0 for no effect and ±100 for the full control effect; nearly all actives have a fitted effect of over 60% in size
#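 Light output from Kinase-Glo luciferase with luciferin and 10 uM ATP in 50 mM imidazole pH 7.2, KCl, MgCl2, Tween 20, BSA; compound pin-delivered, 8-min ambient incubation, then luminescence read.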
# Starred values were filed as active, the others as inactive; ? = inconclusive; nt = no result given; [ ] = remark or other dose. An excerpt weighted towards active compounds, which were near 7.5% of everything screened. Calls follow the shape of the dose curve; as a rule, active = well fitted curve in the direction sought with a large enough effect; inconclusive = small, poorly fitted or top-dose-only effect, or another doubt; inactive = no such curve, though single readings can be large; an effect the other way counts as inactive or inconclusive. Potency is read from the fitted curve at half-maximal effect.
SMILES,ELG1 genotoxic,NPC1 prom act,Rab9 prom act,FLuc counter,SMN2 splice enh,KinaseGlo FLuc
Cc1ccc2nc(N3C(=O)CNC3=S)sc2c1,20.6µM*,1.12µM*,?,1.51µM*,nt,nt
Cc1ccc2nc(-c3ccc(NC(=S)NC4CC(C)(C)NC(C)(C)C4)cc3)sc2c1,?,?,?,10.7µM*,?,-7.6%
COc1ccc(CNCc2ccc3c(c2)n(C)c(=O)n3C)cc1,nt,nt,nt,-0.5%,nt,nt
O=C(Nc1ccc(F)cc1)c1ccccc1S(=O)(=O)c1ccccc1[N+](=O)[O-],-0.3%,-1.0%,-3.4%,5.1%,-9.7%[1.84 µM],0.1%
Cc1ccc(NC(=O)c2cnc(SCC(=O)N3CCOCC3)n(C)c2=O)cc1C,nt,nt,nt,15.1µM*,nt,nt
O=C(OC1CCOC1=O)c1cc(-c2ccc(Br)cc2)nc2ccccc12 (stereo unspecified),-1.4%,-2.0%,1.1%,19µM*,7.5%,2.1%
O=C(Nc1nc(-c2ccccc2)ns1)c1cccs1,3.0%,?,?,15.1µM*,12.6µM*,2.0%
CCc1ccc(CN(C(=O)c2cc3ccccc3oc2=O)C2CCS(=O)(=O)C2)cc1 (stereo unspecified),?,2.82µM*,3.98µM*,19µM*,17.8µM*,-11.9%
CSc1ccc(CNc2ccc(C)c(C)c2)cc1,?,?,?,15.1µM*,8.3%,1.8%
CS(=O)(=O)c1ccc(C(=O)Nc2cc(S(C)(=O)=O)ccc2Cl)cc1,1.6%,2.5%,-0.9%,-0.1%,nt,nt
O=C(Cc1ccccc1)N/N=C/c1ccc(OCC(=O)Nc2ccccc2)cc1,-2.2%,-0.6%,8.6%,-0.4%,-5.3%,3.1%
COc1ccc(N=C(C)C2=C(O)c3ccccc3C2=O)cc1,2.59µM*,0.708µM*,0.447µM*,0.953µM*,5.01µM*,-8.9%
c1csc(-c2csc(-c3cccs3)n2)c1,20.6µM*,19.6%,?,12µM*,3.3%,-2.4%
CSc1ccc(Cl)c(C(=O)NNC(=O)c2csc(N3CCOCC3)n2)c1,-1.7%,-2.2%,-1.6%,-10.1%,nt,nt
CCC(=O)Nc1cccc(C2=NOC3(C2)C[C@@H](C(N)=O)N(C(=O)c2cc([N+](=O)[O-])cc([N+](=O)[O-])c2)C3)c1 (stereo partly specified),2.3%,-3.5%,-5.6%,-2.3%,nt,nt
CCSc1ncc(/C=N/Nc2ccc([N+](=O)[O-])cc2)n1C,?,0.794µM*,0.708µM*,?,?,-0.6%
CCCOc1ccc(Cn2c(=O)sc3ccccc32)cc1,nt,nt,nt,-13.8%,-18.3%,nt
O=C(O)c1cc(-c2ccc3ccccc3n2)nc2ccccc12,?,?,2.82µM*,0.601µM*,nt,nt
CCOC(=O)c1ccc(OCC2c3cc(OC)c(OC)cc3CCN2C(=O)Cc2ccc(F)cc2)cc1 (stereo unspecified),nt,nt,nt,-6.6%,nt,nt
CC(=O)Nc1cccc(NC(=O)COc2ccccc2C)c1,0.8%,13.1%,12.3%,15.1µM*,nt,nt
O=C(N/N=C/c1cc(Br)ccc1O)c1cccc(N2CCCC2=O)c1,?,-24.3%,-30.0%,16.9µM*,-89.8%,0.1%
CCNC(=O)COc1ccc(Br)cc1Cl,?,25.8%,29.6%,?,10.3%,-0.3%
CCN(CC)S(=O)(=O)c1nnc(NC(=O)COc2ccccc2F)s1,nt,nt,nt,10.7µM*,nt,nt
CN(c1nnc(NC(=O)Nc2ccc(Br)cc2)s1)C1CCCCC1,nt,nt,nt,6.4%,nt,nt
O=C(Nc1noc2ccccc12)c1ccc(F)cc1,nt,nt,nt,2.13µM*,?,nt
SMILES,ELG1 genotoxic,NPC1 prom act,Rab9 prom act,FLuc counter,SMN2 splice enh,KinaseGlo FLuc
CCNC(=O)c1sc2cc(C)ccc2c1Cl,?,?,3.16µM*,10.7µM*,29.5%,-0.4%
CC(C)(C)C(=O)Nc1ccc(C(=O)Nc2cc(NC(=O)c3ccc(NC(=O)C(C)(C)C)cc3)cc(C(=O)O)c2)cc1,11.6%,18.2%,29.8%,4.26µM*,nt,nt
Cc1csc(NC(=O)c2ccco2)n1,-0.9%,1.3%,2.9%,-2.2%,-7.4%,-3.7%
CNS(=O)(=O)c1cccc(C(=O)OCC(=O)c2cc(C)n(-c3ccc4c(c3)OCO4)c2C)c1,11.1%,-1.4%,-2.8%,?,-23.6%,2.4%
N#Cc1cccc(-c2nnc(SCc3ccccc3C#N)o2)c1,?,?,?,?,?,-3.5%
COc1ccc(CNC(=O)c2nc(Cn3nc(C)c(Br)c3C)no2)cc1OC,nt,nt,nt,1.1%,-13.5%,nt
CN(Cc1ccco1)S(=O)(=O)c1nnc(NC(=O)c2cccc(Cl)c2)s1,-2.3%,29.1%,24.9%,26.9µM*,nt,nt
Cc1ccc(N/N=C2\CS(=O)(=O)N(C)c3ccsc32)cc1,16.5%,3.55µM*,?,12µM*,0.891µM*,-1.8%
O=C(Nc1nnc(S(=O)(=O)N2CCCC2)s1)c1cccc([N+](=O)[O-])c1,7.4%,25.5%,21.6%,15.1µM*,nt,nt
O=c1c(C=NCc2cccnc2)c(C(F)(F)F)[nH]n1-c1nc2ccccc2s1,-5.6%,-1.9%,1.1%,1.9%,nt,-6.1%
CN(C)c1ccc(N=C/C=C2\N(C)c3ccccc3C2(C)C)cc1,5.1%,21.5%,15.1%,15.1µM*,-18.8%,-11.7%
COc1ccccc1NC(=O)c1cnc(SCC(=O)NCC2CCCO2)n(C)c1=O (stereo unspecified),6.2%,-2.4%,-0.6%,5.36µM*,nt,nt
Cc1ccc(-n2c(C)cc(C(=O)COc3c(CO)cc(F)cc3CO)c2C)cc1C,-4.6%,0.1%,-1.1%,23.9µM*,-51.8%,-3.6%
O=C1OC(c2ccccc2)=C/C1=C/c1cccs1,1.6%,3.0%,3.3%,0.675µM*,6.5%,-7.2%
CCC(C)NC(=O)c1cc2n(n1)CCCN(Cc1ccc(C)cc1)C2=O (stereo unspecified),nt,nt,nt,-4.7%,nt,nt
COCCn1c(SCC(=O)c2ccc(F)cc2)nc2cc(C(=O)NC3CCCC3)ccc2c1=O,nt,nt,nt,-0.7%,nt,nt
CCCCOc1ccc(C(=O)N/N=C/c2cn[nH]c2-c2ccc(OC)c(OC)c2)cc1,-3.1%,-2.2%,-3.0%,12µM*,-1.2%,-0.5%
O=C(Nc1nccs1)c1ccc(COc2ccc(Cl)cc2)o1,nt,nt,nt,?,-3.7%,-0.3%
O=C(O)c1ccc(Cl)c(S(=O)(=O)Nc2cccc(C(=O)Nc3cccc(C(F)(F)F)c3)c2)c1,1.3%,-0.9%,0.6%,15.1µM*,-5.3%,4.9%
CC1CCN(c2nc3ccc(C(=O)NC(C)C)cc3s2)CC1,nt,nt,nt,1.69µM*,0.794µM*,nt
CS(=O)(=O)c1cccc(NC(=O)c2ccc(Cl)c(Cl)c2)c1,0.7%,2.1%,23.2%,19µM*,nt,-0.4%
O=C(Nc1ccccc1F)c1ccc(Br)o1,13.8%,9.6%,14.8%,?,22.1%,-10.0%[39.9 µM]
O=c1c2c3c(sc2nc(NCCO)n1CCc1ccccc1)CCCCC3,0.3%,-17.1%,-5.6%,?,-3.1%,-1.6%
CCCCC12CN3CC(C)(CN(C1)C3c1c(C)[nH]c(=O)[nH]c1=O)C2=O (stereo unspecified),nt,nt,nt,-1.1%,1.9%,nt
Cc1cc(NC(=O)Cc2ccccc2)cc(-c2nc3ccccc3o2)c1O,nt,nt,nt,-2.5%,7.3%,nt
